The text below walks through data of PMC5700166.

Common to all, as to experiment: protein-binding microarray (PBM); PBM: ~300 nM protein, 6 mM HEPES pH 7.8, 80 mM KCl, 0.5 mM EDTA, 0.5 mM EGTA, 6% glycerol, 35 ng/ul poly-dIdC, 1% milk, 1 h, room temperature; Ap Aiptasia and Nv Nematostella (sea anemones) / Co Capsaspora / Aq Amphimedon (sponge) / Dm Drosophila / Hu human; RHD is the Rel homology domain; high values mean tight binding
Conditions in all cases: dsDNA, one strand shown

The target of one assay is T1, GST-Ap-NF-kB RHD (Exaiptasia pallida (Aiptasia), UniProt A0A913YAJ5 2-422).
T1 sequence: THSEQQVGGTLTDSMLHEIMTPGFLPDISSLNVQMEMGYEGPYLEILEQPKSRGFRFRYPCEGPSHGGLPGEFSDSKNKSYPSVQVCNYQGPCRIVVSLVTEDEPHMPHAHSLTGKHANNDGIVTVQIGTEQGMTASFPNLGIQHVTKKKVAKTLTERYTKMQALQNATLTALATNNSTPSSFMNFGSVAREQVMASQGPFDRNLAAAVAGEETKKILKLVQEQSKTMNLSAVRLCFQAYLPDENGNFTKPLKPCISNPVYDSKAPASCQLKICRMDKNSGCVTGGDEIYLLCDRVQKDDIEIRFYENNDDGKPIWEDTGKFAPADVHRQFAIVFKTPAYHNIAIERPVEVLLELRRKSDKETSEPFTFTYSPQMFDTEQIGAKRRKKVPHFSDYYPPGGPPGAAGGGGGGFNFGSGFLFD

Assay [1] has as its target T2, GST-Nv-NF-kB (Cys allele) (Nematostella vectensis, UniProt E5G601 2-411).
T2 sequence: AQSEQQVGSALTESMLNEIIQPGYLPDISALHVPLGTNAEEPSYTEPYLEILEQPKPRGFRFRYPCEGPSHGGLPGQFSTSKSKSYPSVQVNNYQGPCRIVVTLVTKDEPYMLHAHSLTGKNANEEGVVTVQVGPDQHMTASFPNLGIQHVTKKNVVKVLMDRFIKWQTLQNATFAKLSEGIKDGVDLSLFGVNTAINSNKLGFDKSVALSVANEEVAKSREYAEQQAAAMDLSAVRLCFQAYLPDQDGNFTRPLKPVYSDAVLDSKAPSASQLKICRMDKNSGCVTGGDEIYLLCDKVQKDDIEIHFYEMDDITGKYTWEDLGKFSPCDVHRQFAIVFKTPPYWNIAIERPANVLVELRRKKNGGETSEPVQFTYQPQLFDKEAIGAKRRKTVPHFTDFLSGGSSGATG

A further assay has as its target T3, GST-Co-NF-kB (Capsaspora owczarzaki, UniProt F1ARL5 200-546).
T3 sequence: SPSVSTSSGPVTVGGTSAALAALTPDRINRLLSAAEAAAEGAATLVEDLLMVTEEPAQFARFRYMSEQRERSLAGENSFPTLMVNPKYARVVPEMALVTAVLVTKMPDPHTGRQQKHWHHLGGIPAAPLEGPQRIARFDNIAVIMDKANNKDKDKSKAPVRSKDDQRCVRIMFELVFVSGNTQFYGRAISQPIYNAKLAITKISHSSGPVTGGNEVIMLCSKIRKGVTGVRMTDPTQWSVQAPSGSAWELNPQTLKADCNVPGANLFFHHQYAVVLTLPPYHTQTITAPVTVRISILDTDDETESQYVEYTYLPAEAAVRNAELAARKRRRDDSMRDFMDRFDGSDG

The target in the next assay is T4, GST-Dm-Relish (Drosophila melanogaster, UniProt Q94527 99-473).
T4 sequence: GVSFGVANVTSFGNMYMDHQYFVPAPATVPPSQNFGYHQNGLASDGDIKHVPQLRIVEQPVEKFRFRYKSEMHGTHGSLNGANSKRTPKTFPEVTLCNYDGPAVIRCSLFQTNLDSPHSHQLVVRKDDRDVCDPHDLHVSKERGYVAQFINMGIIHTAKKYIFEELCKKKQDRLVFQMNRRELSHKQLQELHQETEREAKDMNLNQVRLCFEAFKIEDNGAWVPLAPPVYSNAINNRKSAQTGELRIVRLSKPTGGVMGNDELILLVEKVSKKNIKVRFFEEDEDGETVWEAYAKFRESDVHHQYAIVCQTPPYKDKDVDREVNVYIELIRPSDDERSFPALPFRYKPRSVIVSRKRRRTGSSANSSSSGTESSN

The target in another assay is T5, GST-Aq-NF-kB (Amphimedon queenslandica, UniProt A9Y5G7 2-389).
T5 sequence: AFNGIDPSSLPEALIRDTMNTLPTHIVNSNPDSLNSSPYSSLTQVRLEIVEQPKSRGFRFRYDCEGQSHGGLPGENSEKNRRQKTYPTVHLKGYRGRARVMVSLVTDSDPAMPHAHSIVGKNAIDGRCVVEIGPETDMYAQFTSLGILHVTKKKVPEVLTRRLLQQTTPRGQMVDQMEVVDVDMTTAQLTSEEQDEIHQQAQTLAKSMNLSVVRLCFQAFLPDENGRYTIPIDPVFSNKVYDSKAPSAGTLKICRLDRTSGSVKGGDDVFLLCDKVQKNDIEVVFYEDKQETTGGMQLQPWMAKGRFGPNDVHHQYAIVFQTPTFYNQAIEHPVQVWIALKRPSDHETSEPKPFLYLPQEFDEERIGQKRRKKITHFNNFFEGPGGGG

In a further assay the target is GST-Hu-p50 (Homo sapiens, UniProt P19838 7-356).
Sequence of GST-Hu-p50 (P19838 7-356): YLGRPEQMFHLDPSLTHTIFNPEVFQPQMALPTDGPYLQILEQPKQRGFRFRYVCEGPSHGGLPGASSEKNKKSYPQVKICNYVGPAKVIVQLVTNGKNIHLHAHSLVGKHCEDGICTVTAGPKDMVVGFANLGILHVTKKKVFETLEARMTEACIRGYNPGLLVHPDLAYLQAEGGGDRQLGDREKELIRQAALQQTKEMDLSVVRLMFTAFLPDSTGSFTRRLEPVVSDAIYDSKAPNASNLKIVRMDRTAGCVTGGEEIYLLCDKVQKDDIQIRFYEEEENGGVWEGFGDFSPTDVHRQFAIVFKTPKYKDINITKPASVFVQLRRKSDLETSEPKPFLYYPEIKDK
The target in assay [2] is T6, GST-Nv-NF-kB (Ser allele) (Nematostella vectensis, UniProt A7UNT2 2-411).
T6 sequence: T2 sequence with Q21R, C66S, S207N, E215Q, V217A, E225K, A268E, D399E

Changes are numbered by the printed parent chain.

For the sequence “CCGATTAACATCAGGGGGTGGAATGATGTTAATCGGGTCTTGATTCGCTTGACGCTGCTG”, the binding signal with GST-Ap-NF-kB RHD was 3.47 z-score; in assay [1], 3.19 z-score; in the assay with GST-Co-NF-kB it was 4.5 z-score; in the assay with GST-Dm-Relish, 2.66 z-score; with GST-Aq-NF-kB, 3.65 z-score; with GST-Hu-p50 it was 4.42 z-score.

As for “CCGATTAACATCAGAAAGTTCCCTGATGTTAATCGGGTCTTGATTCGCTTGACGCTGCTG”, the binding signal with GST-Ap-NF-kB RHD was determined as 4.17 z-score; in assay [1], 4.74 z-score; with GST-Co-NF-kB it was 3.54 z-score; with GST-Dm-Relish it was 6.32 z-score; with GST-Aq-NF-kB it was 5.8 z-score; in the assay with GST-Hu-p50 it was 4.18 z-score.

For the sequence “CCGATTAACATCAGGCGAACCCCTGATGTTAATCGGGTCTTGATTCGCTTGACGCTGCTG”, the binding signal in the assay with GST-Ap-NF-kB RHD worked out at 1.57 z-score; in assay [1], 1.1 z-score; with GST-Dm-Relish it was 1.37 z-score; with GST-Aq-NF-kB, 2.96 z-score; with GST-Hu-p50, 1.53 z-score.

In the case of “CCGATTAACATCAGGGGGGAACATGATGTTAATCGGGTCTTGATTCGCTTGACGCTGCTG”, the binding signal is 6.4 z-score with GST-Ap-NF-kB RHD; 4.35 z-score in assay [1]; 9.73 z-score with GST-Co-NF-kB; 4.25 z-score in the assay with GST-Dm-Relish; 5.22 z-score with GST-Aq-NF-kB; 5.4 z-score with GST-Hu-p50.

For the sequence “CCGATTAACATCACCCCAAACGCTGATGTTAATCGGGTCTTGATTCGCTTGACGCTGCTG”, the binding signal with GST-Ap-NF-kB RHD came to 1.27 z-score; with GST-Co-NF-kB it was 1.79 z-score; with GST-Aq-NF-kB, 1.09 z-score; in the assay with GST-Hu-p50 it was 1.17 z-score.

Regarding “CCGATTAACATCAGGACTGCCCCTGATGTTAATCGGGTCTTGATTCGCTTGACGCTGCTG”, the binding signal in the assay with GST-Ap-NF-kB RHD worked out at 3.49 z-score; in assay [1] it was 4.13 z-score; in the assay with GST-Dm-Relish it was 3.18 z-score; with GST-Aq-NF-kB, 7.05 z-score; with GST-Hu-p50, 4.09 z-score.

Take “CCGATTAACATCAGGGATACACCTGATGTTAATCGGGTCTTGATTCGCTTGACGCTGCTG”: the binding signal with GST-Ap-NF-kB RHD came to 2.29 z-score; in assay [1], 1.83 z-score; with GST-Co-NF-kB, 1.56 z-score; in the assay with GST-Dm-Relish it was 2.76 z-score; with GST-Aq-NF-kB it was 3.45 z-score; with GST-Hu-p50, 2.49 z-score.

As for “CCGATTAACATCAGAAAATCACCTGATGTTAATCGGGTCTTGATTCGCTTGACGCTGCTG”, the binding signal with GST-Ap-NF-kB RHD came to 2.77 z-score; in assay [1], 3.28 z-score; with GST-Dm-Relish, 6.91 z-score; with GST-Aq-NF-kB it was 3.39 z-score; with GST-Hu-p50, 5.67 z-score.

For “CCGATTAACATCACCCTCGAGGGTGATGTTAATCGGGTCTTGATTCGCTTGACGCTGCTG”, the binding signal with GST-Ap-NF-kB RHD amounted to 1.01 z-score; in assay [2], 1.78 z-score; with GST-Co-NF-kB, 1.1 z-score; with GST-Dm-Relish, 1.08 z-score; with GST-Aq-NF-kB, 1.65 z-score; with GST-Hu-p50, 2.34 z-score.

“CCGATTAACATCACGGAAACACCTGATGTTAATCGGGTCTTGATTCGCTTGACGCTGCTG”: the binding signal was found to be 1.22 z-score with GST-Ap-NF-kB RHD; 1.16 z-score in assay [2]; 1.78 z-score with GST-Dm-Relish; 2.29 z-score with GST-Aq-NF-kB; 3 z-score in the assay with GST-Hu-p50.

With “CCGATTAACATCAGAACCCCCCCTGATGTTAATCGGGTCTTGATTCGCTTGACGCTGCTG”, the binding signal was determined as 7.14 z-score in the assay with GST-Ap-NF-kB RHD; 4.85 z-score in assay [1]; 4.1 z-score with GST-Co-NF-kB; 7.49 z-score with GST-Dm-Relish; 5.36 z-score with GST-Aq-NF-kB; 5.28 z-score with GST-Hu-p50.

Regarding “CCGATTAACATCAAACCACCCCCTGATGTTAATCGGGTCTTGATTCGCTTGACGCTGCTG”, the binding signal was 3.91 z-score with GST-Ap-NF-kB RHD; 3.14 z-score in assay [1]; 3.81 z-score with GST-Co-NF-kB; 2.92 z-score in the assay with GST-Dm-Relish; 3.77 z-score with GST-Aq-NF-kB; 4.3 z-score with GST-Hu-p50.

Consider “CCGATTAACATCAGGCCTTCCCCTGATGTTAATCGGGTCTTGATTCGCTTGACGCTGCTG”, for which the binding signal with GST-Ap-NF-kB RHD came to 6.39 z-score; in assay [1] it was 6.79 z-score; with GST-Co-NF-kB it was 2.84 z-score; with GST-Dm-Relish it was 9.6 z-score; with GST-Aq-NF-kB it was 7.14 z-score; with GST-Hu-p50 it was 4.63 z-score.

Consider “CCGATTAACATCACGGTGTTTCCTGATGTTAATCGGGTCTTGATTCGCTTGACGCTGCTG”, for which the binding signal is 1.53 z-score in the assay with GST-Ap-NF-kB RHD; 1.22 z-score in assay [1]; 2.06 z-score with GST-Dm-Relish; 2.67 z-score with GST-Aq-NF-kB; 2.96 z-score with GST-Hu-p50.

As to “CCGATTAACATCAAAAACCACCCTGATGTTAATCGGGTCTTGATTCGCTTGACGCTGCTG”, the binding signal with GST-Ap-NF-kB RHD stood at 4.27 z-score; in assay [1], 3.46 z-score; with GST-Co-NF-kB, 2.76 z-score; with GST-Dm-Relish, 7.76 z-score; with GST-Aq-NF-kB, 4.53 z-score; with GST-Hu-p50, 5.64 z-score.

Consider “CCGATTAACATCACGGGAACTCCTGATGTTAATCGGGTCTTGATTCGCTTGACGCTGCTG”, for which the binding signal with GST-Ap-NF-kB RHD turned out to be 3.24 z-score; in assay [1], 2.3 z-score; with GST-Co-NF-kB, 1.84 z-score; in the assay with GST-Dm-Relish it was 6.49 z-score; in the assay with GST-Aq-NF-kB, 4.59 z-score; in the assay with GST-Hu-p50, 1.48 z-score.

As for “CCGATTAACATCAGATAAACCCCTGATGTTAATCGGGTCTTGATTCGCTTGACGCTGCTG”, the binding signal in the assay with GST-Ap-NF-kB RHD was 4.36 z-score; in assay [1] it was 4.29 z-score; with GST-Dm-Relish it was 5.22 z-score; with GST-Aq-NF-kB it was 4.77 z-score; in the assay with GST-Hu-p50, 4.53 z-score.

Take “CCGATTAACATCAGGTGTTTCCATGATGTTAATCGGGTCTTGATTCGCTTGACGCTGCTG”: the binding signal with GST-Ap-NF-kB RHD is 1.26 z-score; in assay [1], 1.06 z-score; in the assay with GST-Dm-Relish it was 2.26 z-score; in the assay with GST-Aq-NF-kB it was 1.98 z-score; with GST-Hu-p50, 2.81 z-score.
